For 19 molecules, viability, differential viability (reversal) and inhibition results are on record in PubChem BioAssay.

Structures are written as SMILES. Calls of active or inactive are those of the source.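 How the source made its calls, unless noted: active means viability at or below 30% in both replicate assays; inconclusive means viability at or below 30% in just one of the two assays; inactive means the rest.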

Experiment [1] in a line: reduced viability of SK-BR-3 breast cancer cells – cell-based, 24 h, human, pilot screen (AID 572;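 active means viability at or below 10% of carrier control in both of two separate runs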;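 further: compound exposure lasted between 18 and 24 h rather than exactly 24 h; 100% = carrier-treated control wells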). To be noted: SK-BR-3 viability, CellTiter-Glo luminescence, at 10 µM, stronger effect = lower value.
The nature of experiment [2]: HUVEC growth inhibition – cell-based, human, primary screen (AID 575).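 Further: 100% = median of untreated cell wells with 0.1% DMSO on each plate.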 The note with it: HUVEC proliferation, CellTiter-Glo luminescence, 72 h; at 10 µM; stronger effect = lower value.
Experiment [3] is described as follows: H69AR cell proliferation blockers – human, duplicate replicates, primary screen (AID 580;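 active means viability at or under a set limit in both replicates, limit being median viability minus 3 SD, cut at about 48% in these data, passing the limit was not always enough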;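 further: 100% = mean luminescence of untreated wells and 0% = no signal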). To be noted: H69AR lung tumor cells viability, ATP luminescence, 72 h; at 10 µM; stronger effect = lower value.
A short description of experiment [4]: MRP1 drug-resistance reversers in H69AR cells – cell-based, doxorubicin co-treatment, pilot screen (AID 601;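 active means viability loss from added drug above about 55%, and viability with drug at most 40%, in both replicates, limit read from the data, passing the limit was not always enough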). To be noted: CellTiter-Glo, 72 h, at 10 µM; for differential viability (reversal): stronger effect = higher value.
The nature of experiment [5]: yeast transport mutant growth inhibition pilot in 384-well plates, post-Golgi transport modulator project (AID 636; in the data active means inhibition above about 31%). To be noted: absorbance 615 nm, about 18 h, stronger effect = higher value.
Experiment [6] can be described thus: growth suppression of yeast trafficking mutant, preliminary HTS, modulators of trafficking downstream of Golgi apparatus project, 1536-format plate, OD 615 nm (AID 637; in the data active means inhibition above about 30%). To be noted: yeast transport mutant growth, absorbance 615 nm, 18 h; stronger effect = higher value.
Setting [7] is: H69AR cells + 2 uM doxorubicin, measured here: viability with 2 uM doxorubicin, stronger effect = lower value.
Where [8] appears, read: H69AR cells, compound alone cytotoxicity.

As for `C=CCNC(=O)c1ccc(Cl)cc1Cl`, the viability is 108% (inactive) in experiment [1]; 92.8% (inactive) in experiment [2]; 97% (inactive) in experiment [3]; 92.6% in experiment [4] (setting [7]); 97% in experiment [4] (setting [8]). Also, the differential viability (reversal) in experiment [4] (H69AR cells + 2 uM doxorubicin) is 4.47% (inactive). Also, the inhibition in experiment [5] was -3.9% (inactive); in experiment [6], -1.48% (inactive).
Take `COc1ccc(/C=N/n2c(SC)nnc2-c2ccccc2)cc1C`: the viability in experiment [1] was 116% (inactive); in experiment [2] it was 75.5% (inactive); in experiment [3], 20.7% (active); in experiment [4] (setting [7]), 78.8%; in experiment [4] (setting [8]), 20.7%. Also, the differential viability (reversal) in experiment [4] (H69AR cells + 2 uM doxorubicin) was -58.1% (inactive). For the same molecule, the inhibition was 0.93% (inactive) in experiment [5] and 9.27% (inactive) in experiment [6].
With `CCN(CC)C(=O)C1=C(C)Nc2nnnn2C1c1cccnc1` (stereo not given), the viability in experiment [1] was 94% (inactive); in experiment [2], 109% (inactive); in experiment [3], 93.8% (inactive); in experiment [4] (setting [7]) it was 89.3%; in experiment [4] (setting [8]) it was 93.8%. Moreover, in experiment [4] (H69AR cells + 2 uM doxorubicin), the differential viability (reversal) is 4.5% (inactive). Besides, the inhibition in experiment [5] is 0.52% (inactive); in experiment [6] it was 3.11% (inactive).
Turning to `CN(C)CCCN1c2ccccc2Sc2ccc(C(F)(F)F)cc21`, the viability in experiment [1] is 4.5% (active); in experiment [2] it was 56.8% (inactive); in experiment [4] (setting [7]), 51%; in experiment [4] (setting [8]), 11.7%. Further, the differential viability (reversal) in experiment [4] (H69AR cells + 2 uM doxorubicin) is -39.3% (inactive).
For `C1CCC(C(CC2CCCCN2)C2CCCCC2)CC1` (stereo not given) the same measures were 2% (active), 2.58% (active), 1.26%, 1.55% and 0.29% (inactive).
Regarding `Clc1cccc(Cl)c1COc1ccncc1`, the viability in experiment [1] was 88% (inactive); in experiment [2], 91.5% (inactive); in experiment [3], 97.2% (inactive); in experiment [4] (setting [7]) it was 94.3%; in experiment [4] (setting [8]), 97.2%. The differential viability (reversal) in experiment [4] (H69AR cells + 2 uM doxorubicin) is 2.84% (inactive). For the same molecule, the inhibition in experiment [5] was 0.82% (inactive); in experiment [6], 27.4% (inactive).
On to `Cn1c(=O)c2c(nc(SCC(=O)N3CCCc4ccccc43)n2C)n(C)c1=O`, for which the viability was 94% (inactive) in experiment [1]; 107% (inactive) in experiment [2]; 102% (inactive) in experiment [3]; 93.9% in experiment [4] (setting [7]); 102% in experiment [4] (setting [8]). Besides, in experiment [4] (H69AR cells + 2 uM doxorubicin), the differential viability (reversal) was 7.81% (inactive). Besides, the inhibition was 1.22% (inactive) in experiment [5] and -2.73% (inactive) in experiment [6].
As for `OCCN1CCN(CCCN2c3ccccc3Sc3ccc(C(F)(F)F)cc32)CC1`, the viability in experiment [1] is 3% (active); in experiment [2] it was 2.4% (active); in experiment [4] (setting [7]), 3.77%; in experiment [4] (setting [8]) it was 1.03%. For the same molecule, the differential viability (reversal) in experiment [4] (H69AR cells + 2 uM doxorubicin) is -2.74% (inactive).
With `Oc1c(Cl)cc(Cl)cc1Sc1cc(Cl)cc(Cl)c1O`, the viability is 143% (inactive) in experiment [1], 1.36% (active) in experiment [2], 11% in experiment [4] (setting [7]) and 11.4% in experiment [4] (setting [8]). Also, in experiment [4] (H69AR cells + 2 uM doxorubicin), the differential viability (reversal) is 0.46% (inactive). Also, the inhibition in experiment [5] is -0.78% (inactive); in experiment [6], 100% (active).
With `O=C(C1CCCCC1)N1CCC(c2nc3c(nnn3Cc3ccccc3Cl)c(=O)[nH]2)CC1`, the figures for the viability in experiment [1], in experiment [2] and in experiment [3] were 90% (inactive), 83.6% (inactive) and 73.9% (inactive), respectively. The values for the inhibition in experiment [5] and in experiment [6] were -3.24% (inactive) and -9.27% (inactive), respectively.
On to `COc1ccc(S(=O)(=O)N2CCN(S(=O)(=O)c3ccc4c(c3)OCCO4)CC2)cc1C`, for which the viability is 101% (inactive) in experiment [1]; 109% (inactive) in experiment [2]; 88.2% (inactive) in experiment [3]; 70.7% in experiment [4] (setting [7]); 88.2% in experiment [4] (setting [8]). The differential viability (reversal) in experiment [4] (H69AR cells + 2 uM doxorubicin) was 17.5% (inactive). Besides, the inhibition in experiment [5] is -5.33% (inactive); in experiment [6] it was 1.09% (inactive).
In the case of `Cc1[nH]nc2c1C(=O)CCC2`, the viability in experiment [1] was 105% (inactive); in experiment [2], 117% (inactive); in experiment [3] it was 101% (inactive); in experiment [4] (setting [7]) it was 96.3%; in experiment [4] (setting [8]), 101%. In experiment [4] (H69AR cells + 2 uM doxorubicin), the differential viability (reversal) was 4.79% (inactive). The inhibition was 0.68% (inactive) in experiment [5] and -0.18% (inactive) in experiment [6].
Consider `CCN(CC)c1ccc2c(c1)CCCN2`, for which the viability was 86.5% (inactive) in experiment [1], 95.9% (inactive) in experiment [2], 56.6% in experiment [4] (setting [7]) and 43.4% in experiment [4] (setting [8]). Further, the differential viability (reversal) in experiment [4] (H69AR cells + 2 uM doxorubicin) was -13.2% (inactive). The figures for the inhibition in experiment [5] and in experiment [6] were -4.21% (inactive) and 1.64% (inactive), respectively.
In the case of `CCCCCn1c(CN2CCN(c3cccc(Cl)c3)CC2)nc2c1c(=O)n(C)c(=O)n2C`, the viability in experiment [1] was 97% (inactive); in experiment [2], 69.2% (inactive); in experiment [3], 88% (inactive); in experiment [4] (setting [7]) it was 49.5%; in experiment [4] (setting [8]), 88%. Besides, in experiment [4] (H69AR cells + 2 uM doxorubicin), the differential viability (reversal) is 38.5% (inactive). Moreover, the inhibition in experiment [5] was 7.7% (inactive); in experiment [6], 11.6% (inactive).
For `Cc1cc(C(C)(C)C)c(O)c(C)c1CC1=NCCN1`, the viability in experiment [1] was 95% (inactive); in experiment [2] it was 93.4% (inactive); in experiment [3], 92.5% (inactive); in experiment [4] (setting [7]) it was 90.3%; in experiment [4] (setting [8]), 92.5%. The differential viability (reversal) in experiment [4] (H69AR cells + 2 uM doxorubicin) is 2.26% (inactive). In addition, the values for the inhibition in experiment [5] and in experiment [6] were -9.04% (inactive) and -3.23% (inactive), respectively.
Regarding `CCOc1ccc(NC(=O)CSc2nc3cccnc3n2CC)cc1`, the viability was 103% (inactive) in experiment [1]; 114% (inactive) in experiment [2]; 81.4% (inactive) in experiment [3]; 82.2% in experiment [4] (setting [7]); 81.4% in experiment [4] (setting [8]). In experiment [4] (H69AR cells + 2 uM doxorubicin), the differential viability (reversal) is -0.765% (inactive). For the same molecule, the results for the inhibition in experiment [5] and in experiment [6] were -3.77% (inactive) and 4.1% (inactive), respectively.
Turning to `CC(=O)[C@@]1(O)CC[C@H]2[C@@H]3C[C@H](C)C4=CC(=O)CC[C@]4(C)[C@H]3CC[C@@]21C`, the viability in experiment [1] is 106% (inactive); in experiment [2], 73.9% (inactive); in experiment [4] (setting [7]) it was 18%; in experiment [4] (setting [8]) it was 2.32%. For the same molecule, the differential viability (reversal) in experiment [4] (H69AR cells + 2 uM doxorubicin) is -15.6% (inactive). For the same molecule, the inhibition in experiment [5] was -1.43% (inactive); in experiment [6], -2.67% (inactive).
As to `O=C(CC(SCCO)c1ccc2c(c1)OCO2)c1ccco1` (stereo not given), the viability is 77.5% (inactive) in experiment [1], 95% (inactive) in experiment [2], 59.3% in experiment [4] (setting [7]) and 41.5% in experiment [4] (setting [8]). In experiment [4] (H69AR cells + 2 uM doxorubicin), the differential viability (reversal) was -17.8% (inactive). The inhibition was -7.57% (inactive) in experiment [5] and -3.65% (inactive) in experiment [6].
As for `CCOC(=O)Nc1ccc2c(c1)N(C(=O)CCN1CCOCC1)c1ccccc1S2`, the viability was 78% (inactive) in experiment [1], 97% (inactive) in experiment [2], 76% in experiment [4] (setting [7]) and 64.7% in experiment [4] (setting [8]). For the same molecule, in experiment [4] (H69AR cells + 2 uM doxorubicin), the differential viability (reversal) is -11.3% (inactive). The inhibition in experiment [5] was -5.07% (inactive); in experiment [6] it was -2.55% (inactive).
